CYP2C19 inh – human CYP2C19 inhibition; CYP2C19 Supersomes, luciferin-H EGE luminescence, 30 min; 21% of 96,000 active; inhibition, % at 5 µM; P33261;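 active = CYP2C19 inhibition above a set limit at 5 µM in the primary screen, cut at about 50% in these data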
Target sequence (P33261 whole entry, looked up): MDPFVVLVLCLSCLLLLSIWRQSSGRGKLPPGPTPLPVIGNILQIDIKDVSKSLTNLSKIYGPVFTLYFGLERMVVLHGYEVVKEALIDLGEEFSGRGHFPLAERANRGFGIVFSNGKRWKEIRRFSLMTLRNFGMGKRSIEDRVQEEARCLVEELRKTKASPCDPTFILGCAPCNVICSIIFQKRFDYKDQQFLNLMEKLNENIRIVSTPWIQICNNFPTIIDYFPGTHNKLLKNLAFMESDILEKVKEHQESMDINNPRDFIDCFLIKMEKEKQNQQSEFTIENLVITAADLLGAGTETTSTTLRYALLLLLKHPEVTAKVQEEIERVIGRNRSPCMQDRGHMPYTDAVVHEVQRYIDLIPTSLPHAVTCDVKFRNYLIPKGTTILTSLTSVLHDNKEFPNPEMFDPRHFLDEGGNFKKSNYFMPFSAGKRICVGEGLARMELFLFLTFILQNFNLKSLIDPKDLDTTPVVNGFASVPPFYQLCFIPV
CYP2C9 act – CYP2C9 (human) activation; P11712; activation factor at 5 µM; 1.4% of 96,000 active; recombinant CYP2C9, luciferin-H conversion, luminescence; stronger effect = higher value; factor 1 = untreated enzyme, 0 = blocked;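 active = activation factor of 2 or more for CYP2C9 at a 5 µM dose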
Cav32 inh – inhibitors of human Cav3.2 T-type calcium channel; AID 449739; O95180; Cav3.2-expressing cells, Fluo-4 calcium fluorescence FDSS; stronger effect = lower value; 4% of 100,000 active; B-score at 10 µM;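 active = single-dose well whose peak fluorescence ratio is a statistical outlier from its plate by either plate-standardised score or position-corrected B-score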
Pyk2 oligo antag – antagonists of human Pyk2 oligomerization | z-score (the deposit names both 25 µM and 10 µM) | 0.83% of 99,000 active | AID 1347419 | Q293 cells, Pyk2 FERM NanoBiT luminescence; stronger effect = lower value | Q14289;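 active = Z-score of -3 or lower, scaled per plate to the spread of control and sample wells; inactive = z-score above -3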;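 note: negative z-score means lost luminescence so less FERM oligomerization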
CYP2C19 activ – increases human CYP2C19 enzyme activity; P33261; recombinant CYP2C19, luciferin-H EGE luminescence; stronger effect = higher value; 0 = fully inhibited enzyme, 1 = untreated enzyme; activation factor at 5 µM; 96,000 tested, under 10 active; AID 1025;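 active = activation factor of at least 2 at 5 µM in the primary screen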
CYP2C9 inh – inhibitors of human CYP2C9 | CYP2C9 Supersomes, luciferin-H conversion, luminescence | 20% of 96,000 active | P11712 | inhibition, % at 5 µM;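 active = blocking of liver enzyme CYP2C9 beyond about 50% at 5 µM, limit read from the data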
Of the large screens only hits and unclear results are named; the others gave an inactive call. Hits are enriched below; roughly 27% of the tested compounds scored in any of these assays.

Cn1c(=O)c2ncn(CC(=O)Nc3cc(C(F)(F)F)ccc3N3CCOCC3)c2n(C)c1=O	CYP2C9 inh 56.8
O=C(Cn1cccc1C(=O)c1ccccc1)NCc1cccs1	CYP2C19 inh 73.2
CCc1cc2ccc(C)cc2nc1SCC(=O)c1ccc(NC(C)=O)cc1	CYP2C19 inh 63, CYP2C9 inh 92
CCCS(=O)(=O)Nc1cc(C(F)(F)F)ccc1OCCOC	CYP2C19 inh 50
COc1cc(CC(C#N)(CO)c2nc3ccccc3[nH]2)ccc1OC(F)F (centres undefined)	none (no result: CYP2C19 inh, CYP2C9 act, Cav32 inh, CYP2C19 activ, CYP2C9 inh)
COc1cccc(CN2C(=O)c3cccc(N)c3C2=O)c1	none (no result: CYP2C19 inh, CYP2C9 act, Cav32 inh, CYP2C19 activ, CYP2C9 inh)
CN(C)C(=O)N1CCN(C(=O)N2CCOCC2)CC1	none (no result: CYP2C19 inh, CYP2C9 act, CYP2C19 activ, CYP2C9 inh)
CCCN1C[C@H](CSC)C[C@@H]2c3cccc4[nH]cc(c34)C[C@H]21	none (no result: CYP2C19 inh, CYP2C9 act, Pyk2 oligo antag, CYP2C19 activ, CYP2C9 inh)
CC1CC(C)CN(CCCNC(=O)C2CCCN(c3nnc(N4CCCC4=O)s3)C2)C1 (centres undefined)	none
CN(C)c1ccc(C(=O)C(O)c2ccccc2)cc1 (centres undefined)	none (no result: CYP2C19 inh, CYP2C9 act, CYP2C19 activ, CYP2C9 inh)
C/C=C/c1ccc(OCCCN2C(=O)NC(C)(C)C2=O)c(OC)c1	none
COc1ccccc1CNC(=O)C(CC(C)C)NS(=O)(=O)c1ccc2c(c1)oc(=O)n2C (centres undefined)	none (no result: Pyk2 oligo antag)
COc1cc(C)c(N(C(C)=O)c2ccccc2)c(C)c1	CYP2C19 inh 61
COc1ccccc1NC(=O)N1CCN(c2ccc(F)cc2)CC1	none (no result: CYP2C19 inh, CYP2C9 act, CYP2C19 activ, CYP2C9 inh)
N#Cc1c(-n2cccc2)cccc1-n1cccc1	CYP2C19 inh 62, CYP2C9 act 3.7
Cc1ccc2c(c1)-c1c(ssc1=S)C(C)(C)N2C(=O)CSc1nncn1C	CYP2C19 inh 76
c1ccc(-n2ncc3c(NCc4cccs4)ncnc32)cc1	CYP2C19 inh 60, CYP2C9 inh 81
Cc1ccc(C(C(=O)NCc2ccco2)N(Cc2ccco2)C(=O)CNC(=O)c2ccco2)cc1 (centres undefined)	CYP2C19 inh 57
Cc1ccc(NC(=O)N/C=C/c2ccco2)cc1	none (no result: Cav32 inh)
O=C(NC(Cc1ccccc1)C(=O)O)c1ccc(S(=O)(=O)N2CCCCC2)cc1 (centres undefined)	CYP2C9 inh 78
CCn1ncc(Cl)c1C(=O)Nc1ccncc1	CYP2C19 inh 96, CYP2C9 inh 93
NC(=O)COC(=O)CCCc1c[nH]c2ccccc12	none
O=C1NC(c2cccs2)Nc2ccccc21 (centres undefined)	none
Cc1cccc(/C=C2/S/C(=N/N=C3\CC4CCC3(C)C4(C)C)NC2=O)c1 (centres undefined)	none
CCC1CCCCN1C(=O)CSc1nnc(CNC(=O)c2cc(OC)c(OC)c(OC)c2)o1 (centres undefined)	none
O=C(O)c1[nH]nc2c1COc1ccccc1-2	none
CCOC(=O)c1cnc2c(C)cccc2c1NCCc1ccc(OC)c(OC)c1	CYP2C19 inh 97, CYP2C9 inh 90
CCN(CC)CCCNC(=O)C1CCC(=O)N(c2ccc(OC)cc2)C1c1ccc(F)cc1 (centres undefined)	none
CC(C)(C)C(=O)[C@@H]1[C@@H]2C(=O)N(Cc3ccccc3)C(=O)[C@@H]2[C@H]2c3ccccc3C=CN12	CYP2C19 inh 74, CYP2C9 inh 75 (no result: Pyk2 oligo antag)
C/C=C/c1cc(OC)c2c(c1)[C@H](C)[C@@H](c1ccc(O)c(OC)c1)O2	none (no result: CYP2C19 inh, CYP2C9 act, Pyk2 oligo antag, CYP2C19 activ, CYP2C9 inh)
COc1ccccc1N1CCN(CC(=O)c2c(C)[nH]c3cc(C)ccc23)CC1	CYP2C19 inh 62.2, Cav32 inh -4.21
O=C(CCn1c(=O)c2ccccc2n(CC(=O)NC2CCCC2)c1=O)NCCc1ccc(Cl)cc1	CYP2C19 inh 55, CYP2C9 inh 69
COC(=O)c1ccc(N2CCN(CC(=O)c3ccc(-c4ccccc4)cc3)CC2)c([N+](=O)[O-])c1	CYP2C9 inh 50 (no result: Cav32 inh)
CC(C)Cn1[nH]c2c3c(ccc2c1=O)C(=O)c1ccccc1C3=O	CYP2C19 inh 61, CYP2C9 inh 80
CCOc1cc(S(=O)(=O)NC2CCCCCC2)ccc1F	none
COc1ccc(C2NC(=O)NC(O)(C(F)(F)F)C2C(=O)c2ccc(C)cc2)cc1 (centres undefined)	none
CC1C(=O)CC(c2ccco2)NC1c1ccco1 (centres undefined)	CYP2C19 inh 69 (no result: Pyk2 oligo antag)
CN(C)CCOC(=O)c1cccc(Br)c1	none
O=C(N1CCCC1)C12CC3CC(CC(C3)C1)C2	none (no result: CYP2C19 inh, CYP2C9 act, CYP2C19 activ, CYP2C9 inh)
COc1ccc(OCc2nn3c(-c4cccc(OC)c4)nnc3s2)cc1	CYP2C19 inh 51
CCOC(=O)c1c(-c2ccccc2Cl)cn2ccccc12	CYP2C19 inh 73, CYP2C9 inh 78 (no result: Cav32 inh)
O=C(O)C1CCCN1C(=O)Nc1ccc(Cl)cc1 (centres undefined)	none (no result: CYP2C19 inh, CYP2C9 act, Cav32 inh, CYP2C19 activ, CYP2C9 inh)
COCCn1c(C)c(C(=O)O)sc1=S	none
Cc1ccc(-c2cc(C(=O)NCc3ccccn3)no2)cc1	none
O=c1[nH]c(Nc2ccc(F)cc2)cc2ccccc12	CYP2C19 inh 86.1, CYP2C9 inh 77.6
Cc1cc(C(=O)NC2CCCc3ccccc32)c(C)o1 (centres undefined)	CYP2C9 inh 70
COc1ccc(C2=NNC(c3cccs3)=Nc3ccc(OC)cc32)cc1	none (no result: CYP2C19 inh, CYP2C9 act, CYP2C19 activ, CYP2C9 inh)
Cc1nc([N+](=O)[O-])c(Sc2nc3ccc([N+](=O)[O-])cc3[nH]2)n1Cc1ccccc1	none (no result: CYP2C19 inh, CYP2C9 act, Cav32 inh, CYP2C19 activ, CYP2C9 inh)
CC1CCN(Cc2csc(N)n2)CC1	none
O=S(=O)(Nc1ccc(S(=O)(=O)N2CCCCC2)cc1)c1ccc(Br)s1	Cav32 inh -5.42, CYP2C9 inh 95.5
Cc1ccc(NC(=S)NC(NC(=O)c2ccccc2C)C(Cl)(Cl)Cl)c(C)c1 (centres undefined)	Cav32 inh -7.1, CYP2C9 inh 73
COc1cc(C)c(C(=O)Oc2cc(C)c(C(=O)O)c(O)c2C)c(OC)c1C	Cav32 inh -4.4 (no result: CYP2C19 inh, CYP2C9 act, Pyk2 oligo antag, CYP2C19 activ, CYP2C9 inh)
CC(C)OC(=O)C1C(=O)CC(C)(O)C(C(=O)OC(C)C)C1c1cccc(O)c1 (centres undefined)	none (no result: Cav32 inh)
O=C(CSc1nccn1-c1ccc(F)cc1)NCc1ccc2c(c1)OCO2	CYP2C19 inh 91.5, CYP2C9 inh 80.5 (no result: Cav32 inh)
COc1ccc(CCNC(=O)C2CCC(CNc3c(N4CCCC4)c(=O)c3=O)CC2)cc1OC (centres undefined)	none
O=C(NCc1ccccn1)C1C2C=CC(C2)C1C(=O)Nc1ccc(F)cc1 (centres undefined)	none (no result: CYP2C19 inh, CYP2C9 act, CYP2C19 activ, CYP2C9 inh)
O=C(CSCc1ccccc1Cl)Nc1ccc2c(c1)OCCO2	CYP2C9 inh 59.9
O=S(=O)(Nc1cccc2c1ccc1cccn12)c1cccs1	CYP2C9 inh 59
O=C(NCc1ccc2c(c1)OCO2)C1CCN(S(=O)(=O)c2ccc(Br)s2)CC1	CYP2C19 inh 65 (no result: Cav32 inh)
C=CCn1c(SCc2c(F)cccc2Cl)nnc1-c1ccco1	CYP2C19 inh 96.0
O=C1OCC2OC(O)C(O)C(O)C2OC(=O)c2cc(O)c(O)c(O)c2-c2c(O)c(O)c3oc(=O)c4c(c(O)c(O)c5oc(=O)c2c3c54)-c2c1cc(O)c(O)c2O (centres undefined)	none (no result: CYP2C19 inh, CYP2C9 act, Pyk2 oligo antag, CYP2C19 activ, CYP2C9 inh)
Cc1cc2c(cc1C)CSC(c1ccc(O)cc1)SC2	none
